# Data as given in PubChem BioAssay (NCI).
# Compounds without any hit were thinned out: in the full panel of roughly 79,000, 15% have a hit. Values without a mark were called inactive. The source made the active and inactive calls. No stated cut-off is given here; in the data, active means growth inhibition above about 70%; inactive means the rest.
# How the values were obtained:
# [1] = NCI Yeast Anticancer Drug Screen. Data for the rad50 strain (AID 155);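 further: 0% = growth of vehicle-only cultures of the same strain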; settings: S. cerevisiae rad50 strain growth inhibition, stronger effect = higher value
# Method in brief: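 DNA repair mutant yeast, compound exposure, growth read-out; inhibition is taken relative to vehicle.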
# [2] = NCI Yeast Anticancer Drug Screen. Data for the mec2-1 strain (AID 157); settings: S. cerevisiae mec2-1 strain, stronger effect = higher value
# Method in brief: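 Readout is yeast growth inhibition, normalised to vehicle-treated controls, in the mec2-1 strain exposed to compound.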
# [3] = NCI Yeast Anticancer Drug Screen. Data for the sgs1 mgt1 strain (AID 161);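 further: 0% = growth of cultures given vehicle only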; settings: S. cerevisiae sgs1 mgt1 strain, stronger effect = higher value
# Method in brief: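 This yeast growth screen uses a strain with defined DNA-repair lesions; compound-treated growth is compared with vehicle-treated growth.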
# [4] = NCI Yeast Anticancer Drug Screen. Data for the cln2 rad14 strain (AID 165);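 further: 0% = growth equal to vehicle treated cultures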; settings: S. cerevisiae cln2 rad14 strain, stronger effect = higher value
# Method in brief: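 Relative to vehicle controls, growth inhibition of compound-treated cln2 rad14 yeast was recorded.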
# [5] = NCI Yeast Anticancer Drug Screen. Data for the bub3 strain (AID 167); settings: S. cerevisiae bub3 mutant strain, stronger effect = higher value
# Method in brief: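 In this screen, a yeast mutant lacking normal mitotic checkpoint function is challenged with compound. Relative growth versus vehicle gives the inhibition value.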
# [6] = NCI Yeast Anticancer Drug Screen. Data for the mlh1 rad18 strain (AID 175); settings: S. cerevisiae mlh1 rad18 strain growth inhibition, stronger effect = higher value
# Method in brief: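 Test agents were incubated with a yeast strain of defined genotype (DNA damage repair defect). Inhibition of growth was derived by comparison with vehicle-exposed cultures.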
# [7] = at 5.0 µM (retest, dose inferred, filed as 0.5)
# [8] = at 50.0 µM (retest, dose inferred, filed as 5.0)
SMILES,"growth inhibition [1, 7]","growth inhibition [1, 8]",growth inhibition ([1]; at 50.0 µM),"growth inhibition [2, 7]","growth inhibition [2, 8]",growth inhibition ([2]; at 50.0 µM),"growth inhibition [3, 7] [%]","growth inhibition [3, 8]",growth inhibition ([3]; at 50.0 µM),"growth inhibition [4, 7]","growth inhibition [4, 8]",growth inhibition ([4]; at 50.0 µM),"growth inhibition [5, 7]","growth inhibition [5, 8]",growth inhibition ([5]; at 50.0 µM),"growth inhibition [6, 7]","growth inhibition [6, 8]",growth inhibition ([6]; at 50.0 µM)
N#Cc1cn(-c2c3ccccc3nc3ccccc23)c(=O)[nH]c1=O,16%,67%,58.4%,-9%,52%,39.9%,3,30%,49.6%,21%,70% (active),48.3%,15%,59%,21.8%,14%,77% (active),76.2% (active)
CCOC(=O)C1SC(=Nc2ccc(Cl)cc2C)N=C1C (stereo not drawn),29%,98% (active),89% (active),25%,97% (active),92.2% (active),32,99% (active),91.7% (active),22%,97% (active),90.2% (active),24%,98% (active),91.2% (active),35%,98% (active),90% (active)
O=c1[nH]c2cc(Cl)ccc2nc1/C=C(\O)c1ccccn1,20%,79% (active),60%,7%,49%,37.8%,8,71% (active),74.8% (active),,,,21%,27%,44.5%,-1%,82% (active),88% (active)
Cc1ccc(S(=O)(=O)C2C=CC=CC=C2)cc1,-156%,84% (active),76.8% (active),-51%,54%,86% (active),-64,77% (active),14.7%,-62%,42%,52%,-71%,66%,71% (active),-140%,87% (active),82% (active)
Cc1cc(N)cc(C)c1-c1c(N)cc(Br)cc1Br,-1%,-10%,98.1% (active),-3%,-6%,97.5% (active),-4,-9%,98.3% (active),1%,-10%,96.6% (active),-7%,-13%,98.1% (active),-2%,-9%,97.9% (active)
CCCC1(C)C(C#N)(C#N)C1(C#N)C#N,98% (active),98% (active),98.5% (active),96% (active),99% (active),99.3% (active),,,,99% (active),99% (active),99.1% (active),99% (active),99% (active),99% (active),99% (active),99% (active),99.2% (active)
CC(=O)OC1COC(n2nnc(C#N)c2C#N)C(OC(C)=O)C1OC(C)=O (stereo not drawn),4%,9%,93.7% (active),-7%,2%,82.4% (active),1,4%,94.7% (active),,,,1%,4%,89.3% (active),0%,27%,91.8% (active)
CCCCc1ccc(Nc2nc(N)c3[nH]cnc3n2)cc1,19%,35%,82.1% (active),25%,26%,84% (active),18,31%,36.1%,,,,16%,31%,34.7%,22%,40%,91.6% (active)
COc1nc(NC2OC(CO)C(O)C(O)C2O)c(Cl)c(=O)[nH]1 (stereo not drawn),1%,1%,47.5%,4%,12%,-0.6%,12,4%,24.1%,7%,11%,20.6%,4%,14%,15.3%,4%,5%,1.65%
O=S(=O)(CC(Br)c1ccccc1)CC(Br)c1ccccc1 (stereo not drawn),-3%,-1%,50.2%,19%,41%,43%,-4,0%,80.9% (active),,,,4%,42%,63.2%,-3%,13%,46.6%
CC(C)c1cccc2sc(NC(=O)C(=O)C(C#N)c3cccc4ccccc34)nc12 (stereo not drawn),0%,14%,19.2%,3%,15%,-9.55%,2,10%,0.25%,,,,3%,5%,5.05%,3%,9%,12.2%
CC(C)C(=O)[O][Bi]([c]1ccccc1)[c]1ccccc1,13%,92% (active),82% (active),7%,78% (active),87.2% (active),-32,93% (active),87.5% (active),9%,90% (active),85.6% (active),11%,93% (active),84.5% (active),15%,88% (active),91% (active)
CC(=O)OC1=C(CC(C)C)C(=O)c2ccccc2C1=O,7%,67%,69.2%,8%,70% (active),59.2%,,,,1%,55%,51%,6%,78% (active),56.6%,20%,85% (active),73.5% (active)
CCC(C)SSc1ccccc1C(=O)Nc1ccc(Cl)cc1 (stereo not drawn),3%,52%,79.5% (active),14%,93% (active),93.9% (active),-12,83% (active),91.7% (active),,,,-2%,93% (active),91.3% (active),7%,91% (active),87.7% (active)
